In PubChem BioAssay (NCATS):
Where “and” joins values, the source holds several entries; their conditions need not be identical. Identical values can stand only once. Records with an inconclusive call do not appear. Calls of active or inactive are those of the source. The call rests on the fitted dose curve; in most records, active means well fitted inhibition curve with a large enough effect; inconclusive means small, poorly fitted or top-dose-only effect; inactive means flat fitted curve, though single readings scatter.

Test system: not listed separately
Experiment: Drug repurposing screens with cells derived from glioblastoma tumor samples (AID 1345199); further: nearly all actives have a fitted effect of over 40% in size
Conditions: GBM patient neurospheres viability, ATP luminescence, 48 h; at 46.1 µM (top of the series); tumour line C
How it was run: (§1)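 Four patient lines of CD133+ GBM neurospheres were screened at several concentrations; hits were retested in those lines plus three slower-growing GBM lines, using 48-hour treatment and ATP-based viability.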
On the % scale 0 is the no-effect control and ±100 the full control effect; potency means the concentration at half of the fitted maximal effect.

SMILES | activity, negative = cell killing
CCCCNCC(O)c1ccc(O)cc1 (stereo unspecified) | 1.33% (inactive)
C#CC(C)(O)CC (stereo unspecified) | -2.82% (inactive)
O=C(CCl)c1ccc(Oc2ccc(C(=O)CCl)cc2)cc1 | -8.36% (inactive)
CCC1(CC)C(=O)NC(=O)N(C)C1=O | -31.1% (inactive)
C=CCN1CC[C@]23c4c5ccc(O)c4O[C@H]2[C@@H](O)C=C[C@H]3[C@H]1C5 | -4.91% (inactive)
C=CCC1(C(C)CCC)C(=O)N=C(S)NC1=O (stereo unspecified) | -10.6% (inactive)
O=[N+]([O-])c1cc(I)c(O)c(I)c1 | -4.29% (inactive)
C[C@]12CCC(=O)C[C@@H]1CC[C@@H]1[C@@H]2CC[C@]2(C)[C@@H](O)CC[C@@H]12 | -25.5% (inactive)
CCCC(C)C1(CC)C(=O)NC(=O)NC1=O (stereo unspecified) | -8.48% (inactive)
O=C1CCCCC1CN1CCCCC1 (stereo unspecified) | -15.7% (inactive)
C[N+]1(C)CCCCC1COC(=O)C(O)(c1ccccc1)c1ccccc1 (stereo unspecified) | -16.5% (inactive)
C[C@@H]1[C@@H]2Cc3ccc(O)cc3[C@@]1(C)CCN2CC1CC1 | 6.7% (inactive)
C=CCN(C1=NCCN1)c1c(Cl)cccc1Cl | -15.8% (inactive)
O=c1[nH]cc(N(CCCl)CCCl)c(=O)[nH]1 | -21.9% (inactive)
O=P(O)(O)C(Cl)(Cl)P(=O)(O)O | -5.59% (inactive)
CNC1(c2ccccc2Cl)CCCCC1=O (stereo unspecified) | -5.45% (inactive)
O=C1CN(O)C(c2ccccc2)=c2cc(Cl)ccc2=N1 | -13.2% (inactive)

SMILES | activity, negative = cell killing
c1ccc2sc(SNC3CCCCC3)nc2c1 | -8.99% (inactive)
CN[C@H]1C[C@@H](N)[C@H](O)[C@@H](O[C@@H]2O[C@H](CO)[C@H](O)[C@@H]3OC4(O[C@H]23)O[C@H](C(N)CO)[C@H](O)[C@H](O)[C@H]4O)[C@@H]1O (stereo partly specified) | 9% (inactive) and -3.99% (inactive)
C[C@]12CC[C@H]3[C@@H](CCC4=C(O)C(=O)CC[C@@H]43)[C@@H]1CC[C@@H]2OC(=O)CCC1CCCC1 | -19.8% (inactive)
[2H]C([2H])([2H])[C@H](N)Cc1ccccc1 | -22.7% (inactive)
Cc1ccccc1-n1c(CF)nc2ccc(N)cc2c1=O | -23.5% (inactive)
O=C(NC(=O)c1c(F)cccc1F)Nc1ccc(Cl)c(Oc2ncc(C(F)(F)F)cc2Cl)c1 | -19.8% (inactive)
C[C@]12CC[C@H]3[C@@H](CC[C@@]45O[C@@H]4C(O)=C(C#N)C[C@]35C)[C@@H]1CC[C@@H]2O | -5.72% (inactive)
CN(C)CCCCCCN(C)C (tested in a mixture with another compound) | -16.2% (inactive)
CCC(=O)O[C@]1(c2ccccc2)CCN(C)C[C@H]1C | -18.2% (inactive)
COc1ccc(OC)c([C@@H](O)[C@H](C)N)c1 | -18.1% (inactive)
c1csc(C2(N3CCCCC3)CCCCC2)c1 | -24.6% (inactive)
CC(=O)OC1CN2CCC1CC2 (stereo unspecified) | -1.09% (inactive)
Clc1ccc(C2(Cn3cncn3)OCCO2)c(Cl)c1 | -23.5% (inactive)
O=C(CS(=O)C(c1ccccc1)c1ccccc1)NO (stereo unspecified) | -22% (inactive)
C[C@@H](Cc1ccccc1)N(C)C | -6.52% (inactive)
OC[C@@H](O)[C@H]1O[C@@H]2O[C@H](C(Cl)(Cl)Cl)O[C@@H]2[C@H]1O | -11.5% (inactive)

Same assay, conditions: GBM patient neurospheres viability, ATP luminescence, 48 h; tumour line A

SMILES | Potency
O=[N+]([O-])c1cc(I)c(O)c(I)c1 | 25.1 µM (active)
C[C@]12CCC(=O)C[C@@H]1CC[C@@H]1[C@@H]2CC[C@]2(C)[C@@H](O)CC[C@@H]12 | 12.6 µM (active)
Clc1ccc(C(Cn2ccnc2)OCc2csc3c(Cl)cccc23)c(Cl)c1 (stereo unspecified) | 12.6 µM (active)

Test system: astro (control astrocytes)
Experiment: as above
Conditions: viability, ATP luminescence, 48 h; series mostly up to 45.9 µM; activity, negative = cell killing: at the top concentration
How it was run: as §1

SMILES | activity, negative = cell killing | Potency
CCCCNCC(O)c1ccc(O)cc1 (stereo unspecified) | -19.5% (inactive) | –
C#CC(C)(O)CC (stereo unspecified) | -13.2% (inactive) | –
O=C(CCl)c1ccc(Oc2ccc(C(=O)CCl)cc2)cc1 | -9.89% (inactive) | –
CCC1(CC)C(=O)NC(=O)N(C)C1=O | -15.3% (inactive) | –
C=CCN1CC[C@]23c4c5ccc(O)c4O[C@H]2[C@@H](O)C=C[C@H]3[C@H]1C5 | -11.6% (inactive) | –
C=CCC1(C(C)CCC)C(=O)N=C(S)NC1=O (stereo unspecified) | -19.1% (inactive) | –
O=[N+]([O-])c1cc(I)c(O)c(I)c1 | – | 35.5 µM (active)
CCCC(C)C1(CC)C(=O)NC(=O)NC1=O (stereo unspecified) | -17% (inactive) | –
O=C1CCCCC1CN1CCCCC1 (stereo unspecified) | -14.6% (inactive) | –
C[N+]1(C)CCCCC1COC(=O)C(O)(c1ccccc1)c1ccccc1 (stereo unspecified) | -20.7% (inactive) | –
C[C@@H]1[C@@H]2Cc3ccc(O)cc3[C@@]1(C)CCN2CC1CC1 | -12.6% (inactive) | –
CC[C@H]1[C@@H]2C[C@H]3[C@@H]4N(C)c5ccccc5[C@]45C[C@@H](C2[C@H]5O)N3[C@@H]1O (stereo partly specified) | -12.2% [at 21.2 µM] (inactive) | –
C=CCN(C1=NCCN1)c1c(Cl)cccc1Cl | -16.9% (inactive) | –
O=c1[nH]cc(N(CCCl)CCCl)c(=O)[nH]1 | -13.8% (inactive) | –
O=P(O)(O)C(Cl)(Cl)P(=O)(O)O | 4.38% (inactive) | –
Clc1ccc(C(Cn2ccnc2)OCc2csc3c(Cl)cccc23)c(Cl)c1 (stereo unspecified) | -11.5% [at 21.2 µM] (inactive) | –
CNC1(c2ccccc2Cl)CCCCC1=O (stereo unspecified) | – | inactive
O=C1CN(O)C(c2ccccc2)=c2cc(Cl)ccc2=N1 | -9.1% (inactive) | –

SMILES | activity, negative = cell killing | Potency
c1ccc2sc(SNC3CCCCC3)nc2c1 | -25.9% (inactive) | –
CN[C@H]1C[C@@H](N)[C@H](O)[C@@H](O[C@@H]2O[C@H](CO)[C@H](O)[C@@H]3OC4(O[C@H]23)O[C@H](C(N)CO)[C@H](O)[C@H](O)[C@H]4O)[C@@H]1O (stereo partly specified) | -18.2% (inactive) | –
C[C@]12CC[C@H]3[C@@H](CCC4=C(O)C(=O)CC[C@@H]43)[C@@H]1CC[C@@H]2OC(=O)CCC1CCCC1 | -18.3% (inactive) | –
[2H]C([2H])([2H])[C@H](N)Cc1ccccc1 | -19.4% (inactive) | –
Cc1ccccc1-n1c(CF)nc2ccc(N)cc2c1=O | -11% (inactive) | –
O=C(NC(=O)c1c(F)cccc1F)Nc1ccc(Cl)c(Oc2ncc(C(F)(F)F)cc2Cl)c1 | -28.5% (inactive) | –
C[C@]12CC[C@H]3[C@@H](CC[C@@]45O[C@@H]4C(O)=C(C#N)C[C@]35C)[C@@H]1CC[C@@H]2O | -17% (inactive) | –
CN(C)CCCCCCN(C)C (tested in a mixture with another compound) | -11.8% (inactive) | –
CCC(=O)O[C@]1(c2ccccc2)CCN(C)C[C@H]1C | -17% (inactive) | –
COc1ccc(OC)c([C@@H](O)[C@H](C)N)c1 | -11.5% (inactive) | –
c1csc(C2(N3CCCCC3)CCCCC2)c1 | -19.8% (inactive) | –
CC(=O)OC1CN2CCC1CC2 (stereo unspecified) | -3.98% (inactive) | –
Clc1ccc(C2(Cn3cncn3)OCCO2)c(Cl)c1 | -8.21% (inactive) | –
CC[N+](C)(CC)CCOC(=O)C(O)(c1ccccc1)c1ccccc1 | -10.7% (inactive) | –
O=C(CS(=O)C(c1ccccc1)c1ccccc1)NO (stereo unspecified) | -12.9% (inactive) | –
C[C@@H](Cc1ccccc1)N(C)C | -11.1% (inactive) | –
OC[C@@H](O)[C@H]1O[C@@H]2O[C@H](C(Cl)(Cl)Cl)O[C@@H]2[C@H]1O | -15.1% (inactive) | –
